# Experimental data from PubChem BioAssay.
# Activity calls are given as the source filed them. Unless noted, no rule for the calls is given here.
# How the values were obtained:
# [1] = HepG2 liver cancer cell viability effects, profiling panel, resazurin fluorescence, 24 h, PK04 Diversity Set (AID 1172); conditions: higher = more signal
# [2] = basal S. cerevisiae growth modulation, no modifier, primary screen, OD600, strain BY4716, 24 h, basal condition (AID 1173); conditions: OD600, 24 h, higher = more signal, called active from +8 up or from −8 down
# [3] = MM1S myeloma cell viability, profiling panel, resazurin fluorescence, basal, 24 h, PK04 Diversity Set (AID 1174); conditions: higher = more signal, called active from +8 up or from −8 down;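 also: MM1S multiple myeloma cell line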
# [4] = target: Dihydroorotate dehydrogenase (quinone), mitochondrial (Plasmodium falciparum (isolate 3D7)) (UniProt Q08210); assay: PfDHODH enzyme inhibitors, primary screen, biochemical, C-terminal His tag, absorbance 600 nm (AID 1175); conditions: DCIP absorbance 600 nm, higher = more signal, called active from +8 up or from −8 down;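 also: recombinant parasite enzyme with a five histidine tag at its C terminus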
# [5] = P. aeruginosa biofilm formation inhibitors, primary screen, strain PAO1, LB-PBS medium, absorbance 600 nm (AID 1176); conditions: P. aeruginosa PAO1 growth/biofilm, A600, 12 h; higher = more signal
# [6] = S. cerevisiae RM11-1a growth modifiers, primary screen, strain RM11-1a, OD600, basal, 24 h (AID 1177); conditions: OD600, 24 h, higher = more signal, called active from +8 up or from −8 down;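 also: cultures grown under basal conditions with no added stressor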
# [7] = E. coli acrAB mutant growth effects, primary screen, E. coli filamentation inducers, strain DRC39, OD650, 24 h (AID 1178); conditions: higher = more signal, called active from +8 up or from −8 down;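 also: growth measured as culture turbidity by optical density at 650 nm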
# [8] = E. coli acrAB mutant growth effects, primary screen, E. coli filamentation inducers, strain DRC39, OD650, 48 h (AID 1179);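 also: screen aims at cell division blockers that make cells filament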; conditions: E. coli DRC39 delta-acrAB growth, higher = more signal, called active from +8 up or from −8 down
# [9] = RPMI8226 myeloma cell viability, profiling panel, resazurin fluorescence, basal, 24 h, PK04 Diversity Set (AID 1180); conditions: higher = more signal;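 also: RPMI8826 multiple myeloma cell line at 5000 cells per well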
# [10] = target: E3 ubiquitin-protein ligase XIAP (Homo sapiens) (UniProt P98170); assay: XIAP binders, primary screen, biophysical, small-molecule microarray, fluorescence 635 nm (AID 1181); conditions: small-molecule microarray binding, higher = more signal;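 also: score merges 667 nm emission and signal to noise over triplicate slides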
# [11] = tested on: XIP peptide (Xip251-270) binding; assay: small-molecule binders of XIP peptide, primary screen, biochemical, small-molecule microarray, fluorescence 635/667 nm, 0.1 µg/mL protein (AID 1182); conditions: fluorescent protein binding, 635 nm, higher = more signal, called active from +8 up or from −8 down
# XIP peptide (Xip251-270) = assay: small-molecule binders of XIP peptide, primary screen, biochemical, small-molecule microarray, fluorescence 635/667 nm, 0.5 µg/mL protein (AID 1183); conditions: small-molecule microarray binding, fluorescence 635 nm; higher = more signal
# [12] = Plasmodium falciparum growth inhibition, primary screen, strain 3D7, DAPI fluorescence, 100 nL (AID 1184);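 also: parasites grown inside human red blood cells in medium with human serum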; conditions: P. falciparum 3D7 growth, 3 d, higher = more signal
# [13] = target: Homeobox protein Hox-A13 (Mus musculus) (UniProt Q62424); assay: inhibitors of HoxA13-DNA binding, primary screen, biochemical, fluorescence polarization, labeled oligonucleotide (AID 1185); conditions: 15 min, higher = more signal, called active from +8 up or from −8 down
# [14] = inhibitors of hydroxyurea-induced Chk1 phosphorylation, primary screen, imaging, HeLa, phospho-Chk1 antibody, percent positive cells (AID 1186); conditions: hydroxyurea-induced phospho-Chk1 immunofluorescence imaging, higher = more signal
# [15] = inhibitors of hydroxyurea-induced Chk1 phosphorylation, primary screen, imaging, HeLa, phospho-Chk1 nuclear intensity (AID 1187); conditions: hydroxyurea-induced phospho-Chk1 immunofluorescence imaging, higher = more signal
# Chain of Homeobox protein Hox-A13 (Mus musculus) (Q62424 whole entry, looked up): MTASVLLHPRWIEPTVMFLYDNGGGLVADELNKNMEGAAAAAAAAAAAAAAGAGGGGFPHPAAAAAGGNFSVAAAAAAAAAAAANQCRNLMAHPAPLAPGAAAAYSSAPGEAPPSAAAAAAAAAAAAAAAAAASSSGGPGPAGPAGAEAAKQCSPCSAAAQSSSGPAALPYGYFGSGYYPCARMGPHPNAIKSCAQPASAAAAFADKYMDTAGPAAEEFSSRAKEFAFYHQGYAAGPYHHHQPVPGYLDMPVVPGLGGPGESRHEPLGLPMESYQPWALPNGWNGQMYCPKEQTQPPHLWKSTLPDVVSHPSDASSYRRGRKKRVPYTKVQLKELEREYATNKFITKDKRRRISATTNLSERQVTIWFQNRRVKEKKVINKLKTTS
# Chain of E3 ubiquitin-protein ligase XIAP (Homo sapiens) (P98170 whole entry, looked up): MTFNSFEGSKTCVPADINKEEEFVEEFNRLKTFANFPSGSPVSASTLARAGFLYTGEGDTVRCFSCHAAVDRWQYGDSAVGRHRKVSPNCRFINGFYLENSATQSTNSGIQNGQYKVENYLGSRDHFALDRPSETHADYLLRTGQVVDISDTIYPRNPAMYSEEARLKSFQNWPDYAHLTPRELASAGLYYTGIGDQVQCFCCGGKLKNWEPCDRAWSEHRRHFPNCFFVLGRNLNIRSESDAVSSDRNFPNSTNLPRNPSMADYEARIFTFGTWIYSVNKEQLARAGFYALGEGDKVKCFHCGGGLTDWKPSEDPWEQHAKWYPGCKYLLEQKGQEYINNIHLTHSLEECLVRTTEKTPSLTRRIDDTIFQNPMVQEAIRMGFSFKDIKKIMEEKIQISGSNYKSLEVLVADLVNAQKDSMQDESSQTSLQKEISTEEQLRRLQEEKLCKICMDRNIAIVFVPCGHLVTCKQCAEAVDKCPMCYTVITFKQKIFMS
# Chain of Dihydroorotate dehydrogenase (quinone), mitochondrial (Plasmodium falciparum (isolate 3D7)) (Q08210 whole entry, looked up): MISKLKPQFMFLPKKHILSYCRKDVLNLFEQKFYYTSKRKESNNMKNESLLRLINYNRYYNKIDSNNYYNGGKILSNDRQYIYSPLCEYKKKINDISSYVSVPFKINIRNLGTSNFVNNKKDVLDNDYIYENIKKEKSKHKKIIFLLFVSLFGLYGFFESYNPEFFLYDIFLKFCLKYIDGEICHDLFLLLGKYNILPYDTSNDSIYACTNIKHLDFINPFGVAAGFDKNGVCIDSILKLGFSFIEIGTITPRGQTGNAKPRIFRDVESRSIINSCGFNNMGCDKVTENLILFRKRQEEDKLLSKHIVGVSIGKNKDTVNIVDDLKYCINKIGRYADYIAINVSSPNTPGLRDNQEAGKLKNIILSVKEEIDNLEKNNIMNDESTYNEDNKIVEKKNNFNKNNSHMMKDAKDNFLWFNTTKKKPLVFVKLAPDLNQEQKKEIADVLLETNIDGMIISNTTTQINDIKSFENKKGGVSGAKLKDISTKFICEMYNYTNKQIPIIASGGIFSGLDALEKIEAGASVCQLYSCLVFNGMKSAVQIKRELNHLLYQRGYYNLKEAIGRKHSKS
Compound,z-score [1],z-score [2],z-score [3],composite z-score [4],z-score [5],z-score [6],z-score [7],z-score [8],z-score [9],composite z-score [10],composite z-score [11],composite z-score (XIP peptide (Xip251-270)),z-score [12],z-score [13],z-score [14],z-score [15]
C=CCC(OC(C)=O)[C@@H]1[C@@H](N(Cc2cc3ccccc3o2)C(=O)c2cccc3ccccc23)c2cc(OCCCO)ccc2N1C(=O)c1ccc2ccccc2n1 (some centres undefined),-1.01,-0.711 (inactive),-0.367 (inactive),0.364 (inactive),0.256 (inactive),0.202 (inactive),0.935 (inactive),0.207 (inactive),-0.544,-0.393,-0.667 (inactive),0.202,-1.99,-1.2 (inactive),-0.0897 (inactive),0.0983 (inactive)
NC(=O)N1C(=O)C2C(C1=O)C1C=C(CCCO)C2C(c2ccc(CN3CCCC3)cc2)N1Cc1sc2ccccc2c1Cl (centres undefined),-0.968,-2.06 (inactive),-1.29 (inactive),0.574 (inactive),0.0721 (inactive),-0.243 (inactive),-0.291 (inactive),-0.693 (inactive),-1.04,-0.167,-0.211 (inactive),0.245,-0.44,-4.57 (inactive),0.252 (inactive),0.175 (inactive)
CCCC#C[Si](O[C@H](CC)c1cn(Cc2ccccc2)nn1)(C(C)C)C(C)C,-0.394,-14.2 (active),-1.05 (inactive),-0.205 (inactive),0.0763 (inactive),-0.0787 (inactive),-0.393 (inactive),-0.195 (inactive),-0.754,-0.173,-0.249 (inactive),0.598,0.0331,-0.88 (inactive),-0.074 (inactive),0.0744 (inactive)
COc1ccc([Si](C)(C)[C@H]2[C@H](CC(=O)N3Cc4ccccc4C[C@H]3CO)O[C@@]3(C(=O)N(C)c4ccccc43)[C@@H]2C)cc1,-0.894,-3.38 (inactive),-1.97 (inactive),-1.45 (inactive),-0.695 (inactive),0.0745 (inactive),-1.44 (inactive),-1.38 (inactive),-2.06,0.119,0.958 (inactive),0.808,-2.63,-5.59 (inactive),0.227 (inactive),0.169 (inactive)
COC(=O)C(CC#Cc1ccc2c(c1)[C@]1(C(=O)N2)[C@H](c2ccc(OCCO)cc2)N2[C@H](c3ccccc3)[C@H](c3ccccc3)OC(=O)[C@H]2[C@@H]1C(=O)N1CCCCCCC1)C(=O)OC,-0.198,1.12 (inactive),-0.223 (inactive),0.365 (inactive),2.9 (inactive),1.3 (inactive),-0.8 (inactive),0.136 (inactive),-1.02,0.997,2.15 (inactive),0.812,-2.24,-14.6 (active),-0.224 (inactive),-0.197 (inactive)
O=C1[C@H]2C=C(I)[C@H](C[C@@H]2OCCCCCCO)[C@@]12CO2,0.21,-1.77 (inactive),-0.394 (inactive),0.742 (inactive),1.13 (inactive),-0.473 (inactive),-0.875 (inactive),-0.482 (inactive),-0.658,-0.109,-0.0604 (inactive),0.77,1.09,-3.09 (inactive),-0.116 (inactive),-0.124 (inactive)
CCCCCCc1nc(-c2ccc(-c3ccc(Cl)c(Cl)c3)o2)cc2c1[Si](C(C)C)(C(C)C)OC2,0.373,-7.31 (inactive),-0.273 (inactive),-1.97 (inactive),-0.558 (inactive),-0.878 (inactive),0.522 (inactive),0.395 (inactive),-0.151,-0.0233,0.108 (inactive),-0.0619,-2.22,-3.51 (inactive),-0.6 (inactive),-0.222 (inactive)
C#CCN1[C@@H](Cc2ccccc2)C(=O)O[C@H](Cc2ccccc2)[C@@H]1/C=C/C1CC1,0.642,-0.236 (inactive),1.56 (inactive),0.0255 (inactive),-0.565 (inactive),0.0761 (inactive),1.37 (inactive),1.06 (inactive),1.62,-0.208,-0.157 (inactive),0.5,-1.18,-0.571 (inactive),-0.352 (inactive),-0.267 (inactive)
COc1cc(OC)c(C(O)C2C=CC3C(=O)N(c4ccccc4)C(=O)C3N2Nc2ccc(C(C)C)cc2)cc1Br (centres undefined),0.092,-4.46 (inactive),-0.263 (inactive),0.145 (inactive),2.24 (inactive),0.171 (inactive),0.238 (inactive),0.48 (inactive),0.289,0.0838,0.242 (inactive),0.785,-0.0986,-1.37 (inactive),-0.78 (inactive),-0.639 (inactive)
O=C1O[C@@H](c2ccccc2)[C@@H](c2ccccc2)N2[C@@H](c3ccc(OCCO)cc3)[C@]3(C(=O)Nc4ccc(C#CCCO)cc43)[C@@H](C(=O)O)[C@H]12,-0.0464,-0.718 (inactive),0.314 (inactive),-1.25 (inactive),0.185 (inactive),0.575 (inactive),0.932 (inactive),0.91 (inactive),0.104,0.104,0.901 (inactive),0.443,0.612,-5.86 (inactive),-0.368 (inactive),-0.451 (inactive)
CCCN1C(=O)[C@@]2(c3ccc([N+](=O)[O-])cc3)CC(=O)N(CC34CC5CC(CC(C5)C3)C4)[C@@H]2c2ccc(CO)cc21,-0.113,-0.547 (inactive),-0.148 (inactive),-4.78 (inactive),0.186 (inactive),-0.664 (inactive),0.2 (inactive),-0.255 (inactive),-0.559,0.0666,-0.349 (inactive),0.483,0.877,-1.71 (inactive),0.177 (inactive),-0.16 (inactive)
COc1cc(CO)cc(I)c1O[C@H]1C=C(C(=O)NCCO)C[C@@H]2O[C@H]12,-0.876,-11.2 (active),-0.0563 (inactive),-1.32 (inactive),-0.0339 (inactive),1.69 (inactive),-0.364 (inactive),-0.475 (inactive),-0.408,0.305,0.28 (inactive),0.347,-1.41,-7.29 (inactive),0.552 (inactive),0.361 (inactive)
CCCCC(O)C1C=CC2C(=O)N(c3ccccc3)C(=O)C2N1Nc1ccc(C#N)cc1 (centres undefined),-0.438,-1.03 (inactive),0.0125 (inactive),0.318 (inactive),0.999 (inactive),0.63 (inactive),0.172 (inactive),-0.465 (inactive),0.628,0.169,1 (inactive),0.109,0.832,-3.62 (inactive),0.194 (inactive),0.404 (inactive)
CCCCN1CC=CC23O[C@@H]4/C=C\CCCOC(=O)C4[C@H]2C(=O)N(C(CO)C(C)C)[C@@H]3C1=O (some centres undefined),-0.101,0.259 (inactive),-0.289 (inactive),-1.4 (inactive),-0.0432 (inactive),-0.427 (inactive),0.116 (inactive),-0.091 (inactive),-0.235,-0.0393,1.4 (inactive),-0.492,1.18,-5.81 (inactive),0.458 (inactive),0.188 (inactive)
